Test [1] concerns the target T1, ETS1 (UniProt P14921).
T1 sequence: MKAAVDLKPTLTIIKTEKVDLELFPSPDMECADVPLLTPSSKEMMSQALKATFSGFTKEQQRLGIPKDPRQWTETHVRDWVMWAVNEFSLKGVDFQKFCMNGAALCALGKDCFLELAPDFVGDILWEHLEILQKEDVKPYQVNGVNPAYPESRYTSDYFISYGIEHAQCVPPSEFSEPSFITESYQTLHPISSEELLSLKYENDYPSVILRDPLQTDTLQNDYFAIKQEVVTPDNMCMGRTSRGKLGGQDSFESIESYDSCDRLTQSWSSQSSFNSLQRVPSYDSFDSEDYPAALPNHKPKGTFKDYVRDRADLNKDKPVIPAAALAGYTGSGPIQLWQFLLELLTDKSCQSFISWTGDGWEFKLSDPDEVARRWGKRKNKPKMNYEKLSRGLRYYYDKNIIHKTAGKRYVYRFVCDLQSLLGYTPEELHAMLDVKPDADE
Kind of test: ETS1 binding intensity (PBM fluorescence), ETS1 alone (arbitrary fluorescence units); higher = stronger binding. The settings on record: ETS1 concentration 1 nM; RUNX1 concentration 0 nM.

Another test has as its target RUNX1 (UniProt Q01196). The experiment in a line: RUNX1 binding intensity (PBM fluorescence), RUNX1 alone (arbitrary fluorescence units); higher = stronger binding. To be noted: RUNX1 concentration 2 nM; ETS1 concentration 0 nM. The procedure:
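Cooperative gcPBM on 36-bp genomic probes with neighbouring ETS1 and RUNX1 sites. Recombinant human RUNX1 (2 nM) was incubated alone or with ETS1 (25 nM) and detected with anti-RUNX1 antibody plus Alexa488 secondary. Values are medians over 4 replicate spots; the RUNX1+ETS1 data were normalised to the RUNX1-only data. The probes sit in constant array flanks that are not printed.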

Test [2] has as its target T1, ETS1. The experiment in a line: ETS1 binding intensity (PBM fluorescence) in presence of RUNX1, normalised to ETS1-only experiment (arbitrary fluorescence units); higher = stronger binding. The settings on record: ETS1 concentration 1 nM; RUNX1 concentration 25 nM.
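Throughout, for RUNX1 binding intensity (PBM fluorescence), RUNX1 alone: Full-length recombinant human RUNX1 bound to double-stranded 36-bp genomic probes on a high-density microarray, scored as Alexa488 fluorescence per spot via anti-RUNX1 antibody, median of four replicate spots.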

RUNX1, sequence (Q01196 whole entry): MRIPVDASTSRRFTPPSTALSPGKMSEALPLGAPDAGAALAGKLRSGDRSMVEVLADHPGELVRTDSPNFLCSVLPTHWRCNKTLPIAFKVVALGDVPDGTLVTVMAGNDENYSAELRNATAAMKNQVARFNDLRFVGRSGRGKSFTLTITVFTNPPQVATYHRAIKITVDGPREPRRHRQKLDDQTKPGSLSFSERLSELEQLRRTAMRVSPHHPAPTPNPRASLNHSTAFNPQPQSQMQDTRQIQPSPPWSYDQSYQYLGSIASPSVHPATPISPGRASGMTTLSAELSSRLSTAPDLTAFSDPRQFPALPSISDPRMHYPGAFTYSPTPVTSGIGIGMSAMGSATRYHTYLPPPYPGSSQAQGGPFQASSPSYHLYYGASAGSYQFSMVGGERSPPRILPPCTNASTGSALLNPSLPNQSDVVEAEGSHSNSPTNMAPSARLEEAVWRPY

For CAGATTTCCGGCTTCTGAGGAGCTGCCCTACCACAG, the ETS1 binding intensity in the test with ETS1 [1] was 530. As to GAATGGCGGATGTGGCTGGGGAGAGAAAGCCGCAGA, the ETS1 binding intensity in the test with ETS1 [1] is 914. For the same sequence, the RUNX1 binding intensity in the test with RUNX1 was 836. AATTGAGACAGGAAATGTTGGTTTGTGGTCAGGCAC yielded an ETS1 binding intensity in the test with ETS1 [1] of 5020. Also, in the test with RUNX1, the RUNX1 binding intensity turned out to be 1170.

Turning to CGGGCCCGACGGAAACCATGTTTGTGGCTCGCAGCA, the ETS1 binding intensity with ETS1 [1] was determined as 744.

Take GGGTCGCGGCCTTCCGGCGAACGCGGTTACCGTGGA: the ETS1 binding intensity with ETS1 [1] was 555. In the test with RUNX1, this sequence showed an RUNX1 binding intensity of 853. The corresponding values for GAGGGACAGGATGCCGCCAGGAACCACAAGAGCTTC are 996 and 844.

Sequence GCACACCGGAACTCACACCTGAAACCACAGAACCAA gave an ETS1 binding intensity with ETS1 [1] of 868. For the same sequence, the RUNX1 binding intensity with RUNX1 was found to be 2180. Turning to TGGAATTGAAAGGAAGCTGGCGCCACCGCAGAGGAC, the ETS1 binding intensity with ETS1 [1] was 658. The sequence AAGGACCGACCCGTTTTCCGCCCGCAGCGGAGCTTG came in with an ETS1 binding intensity in the test with ETS1 [1] of 439.

The sequence TAACCCGGAGCGGAAGGATCCCGCAGCGTGTGCGTA yielded an ETS1 binding intensity in the test with ETS1 [1] of 681.

TCAAGTTTGGTAACAGGATGTGGTAGGAGGAACACA had an ETS1 binding intensity with ETS1 [1] of 8320. The sequence further registered an RUNX1 binding intensity with RUNX1 of 747. TAAACGTCAGCTTCCTTTGTGGCTTACCCTCCCGCC yielded an ETS1 binding intensity with ETS1 [1] of 495.

In the case of GAGAGAGGCAGGAAGTGTTGTGGTTATTGTTTGAGC, the ETS1 binding intensity with ETS1 [1] amounted to 4710. Also, the RUNX1 binding intensity with RUNX1 was 1240.

ACAGGTTCAGGAAGCGGCCGTGGTTGTTAGTGGTGT gave an ETS1 binding intensity with ETS1 [1] of 718. For TGCTCCACTCGGAAGTGGTGCCGCAGCTCTTCGATG, the ETS1 binding intensity with ETS1 [1] came out at 697. In turn, GGTACCAAGGGCAGAGGATGTGGTGAGGTGTGGAGG returned an ETS1 binding intensity in the test with ETS1 [1] of 940.

Sequence ATGTAAACAAGGATGTGAGTTCTGCGGCCACACTCT yielded an ETS1 binding intensity with ETS1 [1] of 448. In the test with ETS1 [1], GCGCGGCCCGGAAGGGGGTAACCGCTGAGTCTTTGA had an ETS1 binding intensity of 794. In the test with RUNX1, this sequence showed an RUNX1 binding intensity of 784. Sequence CGTTTCCTGTGGCTGCAGCTCTCCCCACCCACACAC yielded an ETS1 binding intensity with ETS1 [1] of 829. In the test with ETS1 [1], GATACTCTTCCTGTCATCCCATCCCCACAGCCTTAG yielded an ETS1 binding intensity of 503. AGGCTGTGTGAAGGATGTGGTCAGGCGGAGGCCAGG had an ETS1 binding intensity in the test with ETS1 [1] of 604. The RUNX1 binding intensity with RUNX1 was found to be 921. Consider CCCGGAGGACGTCCGGCCTCTGTGAGCCGCAACCTT, for which the ETS1 binding intensity turned out to be 440 in the test with ETS1 [1] and 561 with ETS1 [2]. This sequence also displayed an RUNX1 binding intensity in the test with RUNX1 of 838. Consider CCTCCCTGAGGGGGAAGTGGTTTTTGAGTCTGAGTC, for which the values for the ETS1 binding intensity with ETS1 [1] and with ETS1 [2] were 579 and 1190, respectively. Further, in the test with RUNX1, the RUNX1 binding intensity worked out at 859. The matching figures for CTCGCGATTCCTCTTCCGCTGCGGTCTCCTTAACAC: 634, 841 and 1290.
